Activity calls are given as the source filed them. The calls were made as follows: active = hit-call score of the fitted dose curve at least 0.9, where 1 is the maximum; inactive = score below 0.9.
What was measured:
[1] = BSK_KF3CT_SRB: Viability Assessment in the BioMAP Diversity Plus: KF3CT Assay (AID 2283069); settings: primary human keratinocytes with fibroblasts;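 also: total protein by sulforhodamine B staining as a cytotoxicity measure; read 24 h after compound addition; fitted for both signal gain and loss against DMSO baseline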
Summary of the method: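 Keratinocytes co-cultured with foreskin fibroblasts (human primary); chemical added, 24 h; fix 10% TCA, stain 0.1% SRB, A560. Bidirectional fit vs DMSO.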

[2] = read-out: Interleukin-1 alpha (IL1a), IL1A (gene 3552); test: BSK_KF3CT_IL1a: BioMAP Diversity Plus: KF3CT Assay for Interleukin-1 alpha (IL1a) Biomarker Activity (AID 2283070); settings: primary human keratinocytes with fibroblasts; actives raise or lower the signal
Summary of the method: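 Chemicals were dosed onto co-cultured human keratinocytes and foreskin fibroblasts, IL-1a was quantified by ELISA at 24 h, and activity was fitted in both directions relative to DMSO controls.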

[3] = read-out: TIMP metallopeptidase inhibitor 2 (TIMP2), TIMP2 (gene 7077); test: BSK_KF3CT_TIMP2: BioMAP Diversity Plus: KF3CT Assay for TIMP metallopeptidase inhibitor 2 (TIMP2) Biomarker Activity (AID 2283071); settings: primary human keratinocytes with fibroblasts; actives raise or lower the signal
Summary of the method: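 Co-culture of human primary keratinocytes and foreskin fibroblasts, measured 24 h after chemical dosing. TIMP-2 quantified by ELISA and fitted in both directions relative to DMSO. Cytotoxicity checked in parallel cultures by SRB total-protein staining.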

[4] = read-out: Transforming growth factor beta 1 (TGFb1), TGFB1 (gene 7040); test: BSK_KF3CT_TGFb1: BioMAP Diversity Plus: KF3CT Assay for Transforming growth factor beta 1 (TGFb1) Biomarker Activity (AID 2283072); settings: primary human keratinocytes with fibroblasts; actives raise or lower the signal
Summary of the method: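 Human keratinocyte/foreskin fibroblast co-culture; TGF-b1 measured by ELISA 24 h after dosing, fitted bidirectionally versus DMSO. Cytotoxicity checked in parallel cultures by total protein (SRB staining, 560 nm).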

[5] = read-out: C-C motif chemokine 2 (Homo sapiens) (UniProt P13500); test: BSK_KF3CT_MCP1: BioMAP Diversity Plus: KF3CT Assay for Monocyte Chemoattractant Protein 1 (MCP1/CCL2) Biomarker Activity (AID 2283073); settings: primary human keratinocytes with fibroblasts; actives raise or lower the signal
Summary of the method: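 Biomarker MCP-1 is measured by ELISA in primary human keratinocytes co-cultured with foreskin fibroblasts, 24 h after chemical treatment; DMSO serves as the negative control and activity baseline.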

[6] = read-out: Matrix Metallopeptidase 9 (MMP9), MMP9 (gene 4318); test: BSK_KF3CT_MMP9: BioMAP Diversity Plus: KF3CT Assay for Matrix Metallopeptidase 9 (MMP9) Biomarker Activity (AID 2283074); settings: primary human keratinocytes with fibroblasts; actives raise or lower the signal;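 as to AC50: MMP9 protein level quantified by ELISA in the co-culture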
Summary of the method: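 Human keratinocyte/foreskin fibroblast co-culture; compound added; 24 h; MMP-9 by ELISA; bidirectional fit vs DMSO baseline.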

[7] = read-out: urokinase plasminogen activator (uPA), PLAU (gene 5328); test: BSK_KF3CT_uPA: BioMAP Diversity Plus: KF3CT Assay for urokinase plasminogen activator (uPA) Biomarker Activity (AID 2283075); settings: primary human keratinocytes with fibroblasts; actives raise or lower the signal
Summary of the method: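 ELISA readout of uPA, analyzed for signal gain or loss relative to DMSO, from a human primary keratinocyte–foreskin fibroblast co-culture measured 24 h after chemical treatment.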

[8] = read-out: CD40, CD40 (gene 958); test: BSK_LPS_CD40: BioMAP Diversity Plus: LPS Assay for CD40 Biomarker Activity (AID 2283076); settings: primary human HUVEC with PBMC; actives raise or lower the signal
Summary of the method: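 Using a multiplexed primary human co-culture (umbilical vein endothelium plus PBMC), CD40 was read by ELISA 24 h after dosing, with cytotoxicity tracked by sulforhodamine B staining of parallel cultures and activity fitted bidirectionally versus DMSO.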

[9] = read-out: E-selectin (Homo sapiens) (UniProt P16581); test: BSK_LPS_Eselectin: BioMAP Diversity Plus: LPS Assay for Eselectin Biomarker Activity (AID 2283077); settings: primary human HUVEC with PBMC; actives raise or lower the signal
Summary of the method: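 Dose chemical onto LPS-driven HUVEC/PBMC co-culture; after 24 h, run ELISA for E-selectin; fit up- and down-going responses relative to DMSO control.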

[10] = read-out: Interleukin-8 (IL8), CXCL8 (gene 3576); test: BSK_LPS_IL8: BioMAP Diversity Plus: LPS Assay for Interleukin-8 (IL8) Biomarker Activity (AID 2283078); settings: primary human HUVEC with PBMC; actives raise or lower the signal
Summary of the method: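 In this LPS system, chemical-treated human umbilical vein endothelium/PBMC co-cultures were harvested at 24 h for IL-8 ELISA.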

Measured: AC50

Chain of E-selectin (Homo sapiens) (P16581 whole entry, looked up): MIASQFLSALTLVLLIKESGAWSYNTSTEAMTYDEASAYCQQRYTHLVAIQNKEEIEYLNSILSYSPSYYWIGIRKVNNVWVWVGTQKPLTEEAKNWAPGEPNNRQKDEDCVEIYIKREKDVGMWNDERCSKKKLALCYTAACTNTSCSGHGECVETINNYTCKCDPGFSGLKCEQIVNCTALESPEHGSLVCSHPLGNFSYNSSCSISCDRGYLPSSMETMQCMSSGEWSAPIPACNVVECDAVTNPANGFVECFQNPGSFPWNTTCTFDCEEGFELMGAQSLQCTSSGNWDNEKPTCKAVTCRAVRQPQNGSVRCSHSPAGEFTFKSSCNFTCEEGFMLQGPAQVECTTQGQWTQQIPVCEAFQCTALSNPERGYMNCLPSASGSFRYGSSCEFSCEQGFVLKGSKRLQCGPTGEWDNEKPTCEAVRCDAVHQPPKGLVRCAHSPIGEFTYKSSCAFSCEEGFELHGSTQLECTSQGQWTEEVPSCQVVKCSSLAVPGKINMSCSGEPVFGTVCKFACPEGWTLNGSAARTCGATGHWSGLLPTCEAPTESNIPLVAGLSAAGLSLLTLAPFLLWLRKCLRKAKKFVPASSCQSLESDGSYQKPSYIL

CCOC(=O)CC(SP(=O)(OC)OC)C(=O)OCC (centres undefined)
active: [9] 2.5 µM
inactive: all other assays above

CC(C)N(C(=O)SCC(Cl)=C(Cl)Cl)C(C)C
active: [1] 32.5 µM | [2] 30.5 µM | [3] 36.4 µM | [5] 30.5 µM | [6] 36.6 µM | [7] 32.6 µM | [8] 29.9 µM | [9] 31.6 µM | [10] 29.5 µM
inactive: [4]

CCOC(=O)COc1cc(-c2nn(C)c(OC(F)F)c2Cl)c(F)cc1Cl
inactive: all assays above

Cc1nn(-c2cc(NS(C)(=O)=O)c(Cl)cc2Cl)c(=O)n1C(F)F
inactive: all assays above

CCCCOC(=O)c1ccccc1C(=O)O
inactive: all assays above

CNC(=O)ON=C(SC)C(=O)N(C)C
inactive: all assays above

CN(C)NC(=O)CCC(=O)O
inactive: all assays above

CC(C1CC1)C(O)(Cn1cncn1)c1ccc(Cl)cc1 (centres undefined)
inactive: all assays above

CCOP(=O)(OCC)Oc1cc(C)nc(C(C)C)n1
active: [3] 29.8 µM | [5] 31.5 µM | [6] 30.3 µM | [7] 29.3 µM | [8] 14.4 µM
inactive: [1] | [2] | [4] | [9] | [10]

C[N+]1(C)CCCCC1
inactive: all assays above

Cc1ccn2nc(S(=O)(=O)Nc3c(F)cccc3F)nc2n1
inactive: all assays above

O=C(O)c1cc(Oc2ccc(C(F)(F)F)cc2Cl)ccc1[N+](=O)[O-]
inactive: all assays above

CC(Oc1cccc(Cl)c1)C(=O)O (centres undefined)
active: [2] 1.15 µM
inactive: all other assays above

CC(C)[C@H](C(=O)O[C@H](C#N)c1cccc(Oc2ccccc2)c1)c1ccc(Cl)cc1
active: [9] 7.16 µM | [10] 5.9 µM
not listed: [3]
inactive: all other assays above

S=C1NCCN1
inactive: all assays above

CCOP(=S)(OCC)Oc1ccc([N+](=O)[O-])cc1
active: [8] 16.7 µM
inactive: all other assays above

COP(=O)(OC)OC(Br)C(Cl)(Cl)Br (centres undefined)
active: [1] 26.1 µM | [2] 27.1 µM | [3] 31.3 µM | [4] 32.3 µM | [5] 31.1 µM | [6] 30.4 µM | [7] 36.9 µM | [8] 19.4 µM | [9] 32.3 µM | [10] 30.8 µM

CN1COCN(Cc2cnc(Cl)s2)C1=N[N+](=O)[O-]
inactive: all assays above
